# According to PubChem BioAssay (NCATS):
# Results filed as inconclusive are left out. A call without a number means that no potency is given here. Calls of active or inactive are those of the source. Calls follow the shape of the dose curve; as a rule, active = well fitted curve in the direction sought with a large enough effect; inconclusive = small, poorly fitted or top-dose-only effect, or another doubt; inactive = no such curve, though single readings can be large; an effect the other way counts as inactive or inconclusive.
# Biological target: Aldehyde dehydrogenase, mitochondrial (Homo sapiens) (UniProt P05091)
# Assay: qHTS for Inhibitors of the Aldehyde Dehydrogenase Family (ALDH2) Primary screen (AID 2061308); also: nearly all actives have a fitted effect of over 55% in size
# Conditions: ALDH2 enzyme inhibition qHTS, 1536-well; series mostly up to 56 µM
row,SMILES,Potency
1,C=C1C(=O)O[C@@H]2C[C@@H](C)[C@]34C[C@]5(C(=O)O[C@H]6CC(C)=C([C@H](C)CCCO)[C@H](OC(=O)C(C)CC)[C@H]65)[C@@H](C(C)=C3C[C@@H]12)[C@H]4OC(C)=O (some centres undefined),inactive
2,CC1=C2C[C@H]3O[C@@]3(C)CCC3O[C@@]3(C)C[C@@]2(O)OC1=O (some centres undefined),inactive
3,COc1ccc(CC(=O)NCc2ccccc2-c2ccccc2C(=O)NCCc2cccnc2)cc1,inactive
4,CC1=CC(=O)CC2C1(O)CCC(C)C21CC(c2ccoc2)OC1=O (centres undefined),inactive
5,CC[C@@H](C)[C@@H]1OC2(C=C[C@H]1C)C[C@@H]1C[C@H](C/C=C(\C)[C@H](O[C@H]3C[C@H](OC)[C@H](O[C@H]4C[C@H](OC)[C@H](NC(C)=O)[C@H](C)O4)[C@H](C)O3)[C@H](C)/C=C/C=C3\CO[C@H]4[C@H](O)C(C)=C[C@@H](C(=O)O1)[C@@]34O)O2 (some centres undefined),inactive
6,C=C(COC(=O)C(O)C(O)CN)C12OC1C1(C)C(=CC2=O)C(O)C(O)CC1C (centres undefined),inactive
7,C/C=C/C1=CC2=CC(=O)C(C)(O)C(OC(=O)c3c(C)cc(O)cc3O)C2CO1 (centres undefined),inactive
8,CC(C)c1ccc(CC(=O)N2CCC[C@@H](c3cccc(OC(C)(C)C(=O)O)c3)C2)cc1,inactive
9,CC(C)c1ccc2c(c1)[C@H](O)CC1[C@@](C)(C(=O)O)CCC[C@]21C (some centres undefined),inactive
10,C=CC1(C)C=C2C(=O)OC(=O)C3=C(CCCC3(C)C)C2(O)CC1 (centres undefined),inactive
11,C=C1C(=O)OC2C(OC(=O)C=C(C)C)C(C)=C3C(=O)C=C(C)C3C(O)C12 (centres undefined),inactive
12,CCOC(=O)c1csc(Nc2ccc(Cl)cc2)n1,inactive
13,CC(C)=CC[C@H]1O[C@]2(O)C([C@H]3CCC4[C@@]5(C)CC[C@H](O[C@@H]6O[C@H](CO)[C@H](O)[C@H](O[C@@H]7O[C@H](CO)[C@@H](O)[C@H](O)[C@H]7O)[C@H]6O[C@@H]6O[C@@H](C)[C@H](O)[C@@H](O)[C@H]6O)C(C)(C)C5CC[C@@]4(C)[C@]3(C)[C@H]2O)[C@@]1(C)O (some centres undefined),inactive
14,CCC1OC(=O)C(C)CC(C)C(=O)/C(C)=C/C(C)C(=O)/C=C/C1(C)O (centres undefined),inactive

# Biological target: Retinaldehyde dehydrogenase 3 (Homo sapiens) (UniProt P47895)
# Assay: qHTS for Inhibitors of the Aldehyde Dehydrogenase Family (ALDH1A3) Primary screen (AID 2061315)
# Conditions: ALDH inhibition qHTS; series mostly up to 56 µM
row,SMILES,Potency
1,CC1C(O)C(O)C2C(C(=O)OCCc3ccc(O)cc3)=COC(O[C@@H]3O[C@H](CO)[C@@H](O)[C@H](O)[C@H]3O)C12 (some centres undefined),inactive
2,C=CC(C)(O)CC/C=C(\C)C(=O)O[C@@H]1[C@@H](O)[C@H](OC(C)(C=C)CC/C=C(\C)C(=O)O[C@@H]2O[C@H](CO)[C@@H](O)[C@H](O)[C@H]2O)O[C@H](CO)[C@H]1OC(=O)/C(C)=C/CCC(C)(O)C=C (some centres undefined),inactive
3,CC12CCC(OC3OC(CO)C(O)C(OC4OC(CO)C(O)C(O)C4O)C3O)CC1=CCC1C2CCC2(C)/C(=C3/COC(=O)C3)CCC12O (centres undefined),inactive
4,C/C=C1/[C@H](O[C@@H]2O[C@H](CO)[C@@H](O)[C@H](O)[C@H]2O)OC=C(C(=O)OC)[C@H]1CC(=O)OCCc1ccc(O)c(O)c1,inactive
5,COc1ccc(Oc2c(Cl)cnn(C3c4ccccc4-c4ccccc43)c2=O)cc1,inactive
6,O=C(COc1cccc2c(=O)[nH]ccc12)c1ccccc1,inactive
7,COc1cc(/C=C/C(=O)O)ccc1O[C@@H]1O[C@H](CO)[C@@H](O)[C@H](O)[C@H]1O[C@@H]1OC[C@](O)(CO)[C@H]1O,inactive
8,Nc1nc(NC2CC2)cc(-c2cccc(Cl)c2Cl)n1,inactive
9,COc1cc(C(C)=O)ccc1O[C@@H]1O[C@H](CO[C@@H]2OC[C@@H](O)[C@H](O)[C@H]2O)[C@@H](O)[C@H](O)[C@H]1O,inactive
10,CC1(C)C2CCC(CO[C@@H]3O[C@H](CO[C@@H]4OC[C@](O)(CO)[C@H]4O)[C@@H](O)[C@H](O)[C@H]3O)C1C2 (some centres undefined),inactive
11,O=C1C[C@@]2(C(=O)N1)C(=O)N(Cc1ccc(Br)cc1F)C(=O)c1cccn12,inactive
12,CN(CC1COCCO1)S(=O)(=O)Nc1ccc2ccc3ncc(-c4cnn(C)c4)cc3c(=O)c2c1 (centres undefined),inactive
13,CC(=O)OC[C@]12[C@H](OC(C)=O)[C@H](OC(=O)c3ccccc3)[C@@H]3[C@@H](OC(C)=O)[C@]1(OC3(C)C)[C@H](C)C[C@H](OC(=O)c1ccccc1)[C@@H]2OC(=O)c1ccccc1,inactive
14,COC(=O)C1=COC(OC2OC(CO)C(O)C(O)C2O)C2C(C)C(OC(=O)/C=C/c3ccc(O)cc3)C(O)C12 (centres undefined),inactive
15,CC(C)C[C@@H](N)C(=O)N[C@H]1C(=O)N[C@@H](CC(N)=O)C(=O)N[C@H]2C(=O)N[C@H]3C(=O)N[C@H](C(=O)N[C@H](C(=O)O)c4cc(O)cc(O)c4-c4cc3ccc4O)[C@H](O)c3ccc(c(Cl)c3)Oc3cc2cc(c3O[C@@H]2O[C@H](CO)[C@@H](O)[C@H](O)[C@H]2O[C@H]2C[C@](C)(N)[C@H](O)[C@H](C)O2)Oc2ccc(cc2Cl)[C@H]1O,inactive
